Bioassay records as filed in PubChem.
The full list was thinned out, with hits kept by preference.
SF-1 inh: inhibitors of human SF-1, primary screen, cell-based, CHO-K1, Gal4-SF-1 LBD, luciferase luminescence; CHO-K1 Gal4-SF-1 LBD luciferase reporter; inhibition, % at 10 µM; 65,000 compounds, 0.55% hits; AID 525, 2006;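 active means inhibition above the mean inhibition of all tested compounds plus 3 SD, cut at about 48% in these data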;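 further: 0% = SF-1 transfected cells with DMSO and 100% = mock-transfected cells lacking SF-1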
Target sequence (Q13285 whole entry, looked up, the tested form may be a part): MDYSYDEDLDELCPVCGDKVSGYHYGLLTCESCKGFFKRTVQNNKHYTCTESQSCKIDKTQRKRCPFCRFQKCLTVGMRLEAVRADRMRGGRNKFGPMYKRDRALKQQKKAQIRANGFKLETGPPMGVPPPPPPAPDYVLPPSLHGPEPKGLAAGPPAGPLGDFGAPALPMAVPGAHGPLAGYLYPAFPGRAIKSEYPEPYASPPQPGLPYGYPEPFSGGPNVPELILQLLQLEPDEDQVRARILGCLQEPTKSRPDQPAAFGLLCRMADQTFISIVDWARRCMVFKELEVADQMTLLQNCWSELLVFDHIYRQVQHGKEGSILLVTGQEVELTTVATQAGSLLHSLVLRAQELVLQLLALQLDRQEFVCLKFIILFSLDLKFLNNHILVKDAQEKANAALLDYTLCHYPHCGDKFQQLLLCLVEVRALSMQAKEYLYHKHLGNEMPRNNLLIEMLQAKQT
The depositor's hits bear a star.

What do the screens show for `COc1ccccc1-c1nnc2sc(-c3ccc(N(C)C)cc3)nn12`?
SF-1 inh: 64*

How did O=C(NCCCn1ccnc1)c1cc(-c2cccs2)on1 do in these assays?
SF-1 inh: -67

What do the screens show for `CCOC(=O)c1c(C)nc(-c2ccccc2)nc1N`?
SF-1 inh: -58

What do the screens show for `Cc1ccc(OCC(=O)Nc2ccc(N3CCOCC3)cc2)cc1`?
SF-1 inh: -2

What do the screens show for `O=C(Nc1ccc2c(c1)OCO2)c1c(F)cccc1F`?
SF-1 inh: -58

Results for COCc1cc(CN2CCCC2)c(O)c2ncccc12 ?
SF-1 inh: 50*

How did CCOC(=O)c1c(C)[nH]c(C(=O)COC(=O)CNC(=O)C2CCCCC2)c1C do in these assays?
SF-1 inh: 0

How did O=C1C2CC=CCC2C(=O)N1c1n[nH]c(Cc2ccccc2)n1 (stereo not given) do in these assays?
SF-1 inh: 1

How did Cc1cccc(NC(=O)c2oc3c(c2C)C(=O)CC(C)(C)C3)n1 do in these assays?
SF-1 inh: -10

Results for COc1ccc2[nH]c3nc(SC(C)C)nnc3c2c1 ?
SF-1 inh: 63*

What do the screens show for `CCOC(=O)C1CCCN(c2nc(C)nc3c2oc2ccccc23)C1` (stereo not given)?
SF-1 inh: 17

What do the screens show for `COc1ccc(OC)c(N(CC(=O)N2CCN(c3cc(Cl)ccc3C)CC2)S(C)(=O)=O)c1`?
SF-1 inh: 12

What do the screens show for `C=CCOC(=O)c1[nH]c2c(c1C)C(=O)CC(c1cc(OC)c(OC)c(OC)c1)C2` (stereo not given)?
SF-1 inh: 52*

What do the screens show for `CN=Cc1cc(-c2ccccc2)sc1O`?
SF-1 inh: -56

How did CCC(NC(=O)Nc1ncccc1C)(C(F)(F)F)C(F)(F)F do in these assays?
SF-1 inh: -7

Results for Cc1ccc2oc(=O)c3cnn(CC(=O)NCCCOC(C)C)c3c2c1 ?
SF-1 inh: -4

How did [O-][N+]1=c2ccc(Nc3ccccc3)cc2=NC12CCCCC2 do in these assays?
SF-1 inh: 62*

What do the screens show for `Cc1cc(C(=O)OCC(=O)N2CCc3ccccc32)c(C)o1`?
SF-1 inh: -54

What do the screens show for `CC1CN(c2nc(-c3ccccc3)nc3ccccc23)CC(C)O1` (stereo not given)?
SF-1 inh: 25

What do the screens show for `CCN(CC)C(=O)c1cc(-c2ccc(Br)cc2)on1`?
SF-1 inh: -56

How did Cc1ccc(NC(=O)C2CCN(S(=O)(=O)c3cnc[nH]3)CC2)nc1 do in these assays?
SF-1 inh: 8

What do the screens show for `CC(=O)c1c(C)[nH]c(C(=O)OCCCCN2C(=O)c3ccccc3C2=O)c1C`?
SF-1 inh: 84*

Results for CCOC(=O)N1CCN(S(=O)(=O)c2ccc3c(c2)CCN3C(=O)CC)CC1 ?
SF-1 inh: 20

How did O=C(Nc1nnc(C2CCCCC2)s1)c1ccco1 do in these assays?
SF-1 inh: -70

What do the screens show for `O=C(Nc1cccc(-c2nc3ccccc3[nH]2)c1)c1ccco1`?
SF-1 inh: -28

What do the screens show for `CN1C(=O)c2ccc(C(=O)NC3CCCCC3)cc2C1=O`?
SF-1 inh: -6

How did CCOc1ccc(S(=O)(=O)N(CC(=O)O)c2ccc(C)cc2)cc1 do in these assays?
SF-1 inh: -17

How did CC(=O)c1c(C)[nH]c(C(=O)Nc2ccc(C)cn2)c1C do in these assays?
SF-1 inh: 51*

Results for O=C(N(c1ccccc1)c1ccccc1)n1ccnc1 ?
SF-1 inh: 10

Results for COc1ccccc1OC(=O)C1CC(=O)N(c2ccc(Cl)cc2)C1 (stereo not given) ?
SF-1 inh: 6

How did Cc1cc2c(cc1C)NC1(C(=O)Nc3ccccc31)C1=C(CC(C)(C)CC1=O)N2 (stereo not given) do in these assays?
SF-1 inh: -16

How did CC(=O)c1cccc(S(=O)(=O)N2CCN(c3nc4cc(C)cc(C)c4cc3C#N)CC2)c1 do in these assays?
SF-1 inh: 1

Results for COc1cccc(Cn2c(NCc3ccco3)nc3c2c(=O)n(C)c(=O)n3C)c1 ?
SF-1 inh: 63*

How did Cc1cc(C(=O)CSc2nc3ccccc3[nH]2)c(C)n1C do in these assays?
SF-1 inh: -61

How did Clc1ccc(C2=Nn3c(nnc3-c3cccnc3)SC2)s1 do in these assays?
SF-1 inh: 6

Results for COC(=O)c1c(-c2cccnc2)csc1NC(=O)c1cc(C)on1 ?
SF-1 inh: -80

Results for Cc1ccc(C)c(NC(=O)CSc2nnc(-c3ccncc3)n2N)c1 ?
SF-1 inh: 0

How did CN(C(=O)c1cccc(N2C(=O)C3CC=CCC3C2=O)c1)C1CCCCC1 (stereo not given) do in these assays?
SF-1 inh: -6

What do the screens show for `CCc1c(C)nc(SC)n(CC#N)c1=O`?
SF-1 inh: 6

Results for O=C(Nc1cccc(-c2nnc(-c3ccccc3)o2)c1)C1CCCCC1 ?
SF-1 inh: -53

How did CCC(C)NC(=O)CCNS(=O)(=O)c1ccc(Br)cc1 (stereo not given) do in these assays?
SF-1 inh: 1

How did CCCOc1ccc([C@@H]2C3CN(C(=O)OCC)CC=C3C(C#N)=C(N)C2(C#N)C#N)cc1OC (stereo not given in full) do in these assays?
SF-1 inh: 6

What do the screens show for `COc1ccc(C(=O)Nc2nnc(C(F)(F)F)s2)cc1`?
SF-1 inh: -57

Results for c1ccc(-c2cn3nc(-c4ccccc4)sc3n2)cc1 ?
SF-1 inh: 51*

How did Cc1cnc(NC(=O)c2ccco2)s1 do in these assays?
SF-1 inh: -53

Results for O=C(NCCc1ccccc1)c1cc(-c2ccc3c(c2)OCO3)on1 ?
SF-1 inh: -8

Results for CCOc1cc(CNC(=O)CN2C(=O)c3ccccc3S2(=O)=O)ccc1OC ?
SF-1 inh: 9

How did Cc1cccc(NC(=O)Nc2ccc(C#N)cc2)n1 do in these assays?
SF-1 inh: 71*

Results for COCCN(C(=O)Nc1ccccc1)c1ccccc1C ?
SF-1 inh: -5

Results for COc1cccc(-n2nc(C(=O)O)c3ccccc3c2=O)c1 ?
SF-1 inh: -8

Results for CN(Cc1ccco1)C(=O)c1ccc(N2CCCC2=O)cc1 ?
SF-1 inh: -10

What do the screens show for `COc1ccc(OCc2ccc(C(=O)O)cc2)cc1`?
SF-1 inh: -64

Results for COc1cc(C2Nc3cccc4cccc(c34)N2)cc(OC)c1OC(C)=O ?
SF-1 inh: 82*

Results for Fc1cc(F)c2nc(N3CCCCC3)sc2c1 ?
SF-1 inh: -65

What do the screens show for `CCn1c(-c2ccc(N(C)C)cc2)nc2ccccc21`?
SF-1 inh: -20

What do the screens show for `O=C(Nc1nc(-c2ccc3c(c2)OCO3)cs1)C1CC1`?
SF-1 inh: -51

Results for O=C(Nc1ccccc1)N(O)c1ccc(Cl)cc1 ?
SF-1 inh: -58

Results for CC[C@H]1OC(=O)C[C@@H](O)[C@H](C)[C@@H](O[C@@H]2O[C@H](C)C[C@H](N(C)C)[C@H]2O)[C@@H](CC=O)C[C@@H](C)C(=O)C=C[C@]2(C)O[C@H]2[C@@H]1C ?
SF-1 inh: 9

Results for CC(=O)CC1OC(=O)C(Br)=C1NCc1ccccc1 (stereo not given) ?
SF-1 inh: 79*

What do the screens show for `COc1ccc(CC(=O)Nc2ccc(-c3nnc(-c4ccccc4)o3)cc2)cc1OC`?
SF-1 inh: 77*

What do the screens show for `CCC(Sc1ccccn1)C(=O)Nc1nnc(C)s1` (stereo not given)?
SF-1 inh: -6

What do the screens show for `Cc1cccc(-n2ncc3c(NCCCO)ncnc32)c1`?
SF-1 inh: -67
